PvdQ inh – P. aeruginosa PvdQ acylase inhibitors, primary screen, biochemical, fluorescence, plate reader and imaging, single point | PvdQ acylase [Pseudomonas aeruginosa LESB58] | purified PvdQ acylase | inhibition, % at 10 µM | actives 0.063% (n = 340,000); in the data active means inhibition above about 30%, passing the limit was not always enough; inconclusive means no clear call, values can overlap the other calls;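 further: 0% = vehicle neutral wells and 100% = reference inhibitor wells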
esBAF inh – Bmi1 luciferase reporter increase in mESCs, primary screen, esBAF inhibitor project, mouse ES cells, Bmi1 luciferase knock-in, single point; 24 h; 100% = twice the neutral-well signal; reporter increase, % at 12.5 µM; actives 2% (n = 350,000); AID 602393, 2012; in the data active means activation above about 40%; inconclusive means no clear call, values can overlap the other calls;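 further: 0% = median of the plate's neutral control wells and 100% = double that signal; a rise in the Bmi1 reporter signal indicates esBAF inhibition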
MITF TRPM1 HTS – activators of MITF-driven TRPM1 promoter reporter, primary screen, cell-based, SK-MEL-5, luciferase, single point; SK-MEL-5 TRPM1-promoter luciferase, 24 h; % of positive control, neutral wells = 0; actives 0.75% (n = 300,000); AID 588334, 2011; activation, % at 12.5 µM;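 active means mean activation of at least 80% with every replicate also reaching 80%; inconclusive means mean reaches 80% but some replicate falls short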;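 further: 0% = neutral control wells and 100% = parthenolide positive control wells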
Wnt bcat act – Wnt/beta-catenin pathway activators, primary screen, cell-based, plate reader, single point | Wnt/beta-catenin reporter cell assay, activator | activation, % at 9.35 µM | actives 1.2% (n = 300,000) | AID 743398, 2014; in the data active means activation above about 30%, passing the limit was not always enough; inconclusive means no clear call, values can overlap the other calls;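 further: 0% = neutral control wells and 100% = positive control wells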
Vif inh – HIV Vif self-association inhibitors, primary screen, imaging, HEK293T, single point | HEK293T cells, Vif self-association by quenched fluorescence, 24 h | inhibition, % at 7.49 µM | actives 0.35% (n = 340,000) | AID 602346, 2012; in the data active means inhibition above about 50%, passing the limit was not always enough; inconclusive means no clear call, values can overlap the other calls; inactive means below about 31%
N-glyco inh – increase of ERlucT glycosylation luciferase signal, primary screen, N-linked glycosylation inhibitor project, D54 ERlucT cells, luminescence, set 2; actives 0.23% (n = 360,000); D54 ERlucT glycosylation luciferase reporter, 24 h; percent of 100 nM tunicamycin response; reporter increase, % at 12.5 µM;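 active means mean luciferase reporter signal, scaled so untreated is 0 and the glycosylation-blocking control 100, at or above a set limit in every replicate; inconclusive means mean reaches the limit but not every replicate does; inactive means mean below the limit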;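 further: luciferase carries N-glycosylation sites so blocking glycosylation raises the light; 0% = median of neutral control wells and 100% = median of 100 nM tunicamycin wells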
* hit, by the source's call; ? = inconclusive; / = not tested or not shown. Most compounds without a hit are left out; they make up all but 2.9% or so of the library.

SMILES	PvdQ inh	esBAF inh	MITF TRPM1 HTS	Wnt bcat act	Vif inh	N-glyco inh
COc1ccc(-c2ccc(C(=O)Nc3ccc4c(c3)OCO4)c3occc23)c(C)c1	/	59*	/	3	-14	-1
S=C(NCC1CCCO1)Nc1ccc(Cl)cc1Cl (stereo unspecified)	12	49*	10	?	-7	-2
COc1cccc(C(=O)Cn2c(Br)nc3c2c(=O)n(C)c(=O)n3C)c1	2	9	-22	49*	6	-3
OC(Cc1nc2ccccc2[nH]1)c1ccccc1Cl (stereo unspecified)	-18	55*	53	-1	0	2
C=C(C)CNC(=O)CCc1nnc(Cc2cccc(C(F)(F)F)c2)o1	-16	/	78	56*	-3	2
Cc1ccc(C(=O)CNc2ccc(Br)cc2)cc1	-9	21	/	/	-9	2
O=C(Nc1cccc2cccnc12)c1ccc(Cl)cc1	-4	45*	/	5	0	-1
O=C(/C=C\Nc1ccc2c(c1)OCO2)c1ccc2c(c1)OCO2	-3	/	13	34*	1	-8
CCn1c(SCC(=O)c2ccc(O)c(O)c2)nnc1-c1ccccc1	-17	45*	31	/	5	-3
COc1ccc(NC(=O)Nc2ccc3c(c2)C(=O)N([C@H](C)CO)C[C@H](C)[C@H](CN(C)C(=O)Nc2ccc(C(F)(F)F)cc2)O3)cc1	/	4	/	/	/	/
NC(=O)c1ccc(NC(=O)C2CCCO2)cc1 (stereo unspecified)	-10	-2	0	/	3	2
O=C(C1CC1)N1CC[C@@H]2[C@H](CO)Nc3ccc(Br)cc3[C@@H]21	/	58*	/	/	/	/
CCN(CC)S(=O)(=O)c1cccc(C(=O)OCC(=O)Nc2ccc3c(c2)c2ccccc2n3CC)c1	11	/	8	-2	2	29*
CN(CC(=O)NCCc1ccc(S(N)(=O)=O)cc1)S(=O)(=O)c1ccc(Br)s1	-15	-3	-3	-2	62*	-1
Cc1ccc(S(=O)(=O)Nc2ccc3c(c2)C(=O)N([C@H](C)CO)C[C@H](C)[C@@H](CN(C)Cc2ccccc2)OCCCC[C@@H](C)O3)cc1	/	-1	/	/	/	/
Cc1ccc(NC(=O)Nc2ccc3c(c2)nc(C)n3C)cc1	0	/	9	/	-11	-10
CCOC(=O)C1CCN(Cc2nc3ccc([N+](=O)[O-])cc3c(=O)n2-c2ccc(OC)cc2OC)CC1	-9	48*	-1	13	0	-3
COc1ccc(C(=O)Nc2ccccc2C(=O)Nc2ccccc2C(=O)O)cc1	-3	?	/	0	15	-1
CCNc1nc(C#N)nc2c1ncn2-c1cc(F)cc(F)c1	-10	0	0	-1	9	-1
CCN(C(=O)c1ccco1)c1nc(-c2ccc(OC)cc2)cs1	1	81*	/	21	-7	-1
NNC(=O)c1nn(-c2ccc(Cl)cc2)cc1O	-15	-1	-11	3	-15	1
O=c1[nH]c(CSc2ccccn2)nc2ccccc12	-8	/	59	31*	3	-7
Cc1cc(Br)ccc1OCC(=O)NC1CCCC1	-7	52*	12	1	-5	-3
CCOc1ccc(S(=O)(=O)Nc2ccc(C(=O)NN)cc2)cc1	-6	1	-1	53*	-15	1
Brc1ccc(-c2nnc(-c3cccc(Br)c3)o2)cc1	6	/	78	/	/	3
Cc1ccc(O)c(C(=O)/C=C/c2ccc3c(c2)OCCO3)c1	64*	/	46	21	/	8
COc1cccc(C(=O)Nc2cc3c(cc2Cl)OCCCO3)c1	-5	/	75	38*	-3	-5
Cc1ccc(C(=O)NN2C(=O)c3ccc(S(=O)(=O)c4ccc(C(=O)O)cc4)cc3C2=O)cc1	-19	17	2	-2	-6	-2
COc1cc(CNc2ccc3[nH]c(=O)[nH]c3c2)ccc1OCc1ccccc1F	-3	47*	26	0	?	-4
